Measurements from PubChem BioAssay (Tox21).
Records with an inconclusive call do not appear. More than one record can exist for a structure, and the calls need not agree. Activity calls are given as the source filed them. Unless noted, calls come from the whole dose curve; as a rule, active = well fitted curve in the direction sought with a large enough effect in the repeat runs; inconclusive = weak or mixed curves; inactive = no such curve, though single readings can be large; an effect the other way counts as inactive or inconclusive.

Legend:
[1] = qHTS assay for small molecule agonists of the p53 signaling pathway (AID 651631; calls by dose curve; note: potency is the fitted concentration of half-maximal effect; nearly all actives have a fitted effect of over 15% in size)
Method in brief: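 p53RE-bla HCT-116 cells; compounds 16 h, 37 °C; LiveBLAzer B/G FRET substrate 2 h RT; fluorescence intensity read-out, qHTS format.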

[2] = qHTS assay for small molecule agonists of the p53 signaling pathway - cell viability (AID 651633; calls by dose curve; note: nearly all actives have a fitted effect of over 30% in size; note: potency is the fitted concentration of half-maximal effect)
Method in brief: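 Viability counter-read: CellTiter-Glo luminescence (30 min, room temperature) in the same p53RE-bla plates. These plates had been exposed to compounds for 16 h at 37 C.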

[3] = qHTS assay for small molecules that induce genotoxicity in human embryonic kidney cells expressing luciferase-tagged ATAD5 - cell viability (AID 651634; calls by dose curve; note: % is set by controls: 0 for no effect and ±100 for the full control effect; nearly all actives have a fitted effect of over 25% in size)
Method in brief: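 Cells (HEK293T, luciferase-tagged ATAD5) are seeded at 2,000 per well, dosed with compound or DMSO vehicle, and incubated 15.5 hr at 37C and 5% CO2. CellTiter-Fluor is added for 30 min before fluorescence is measured.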

[4] = qHTS assay for small molecule disruptors of the mitochondrial membrane potential - cell viability (AID 720634; calls by dose curve;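 note: human HepG2 liver cancer cells; series mostly up to about 83 µM; % is set by controls: 0 for no effect and ±100 for the full control effect; nearly all actives have a fitted effect of over 20% in size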)
Method in brief: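 Cytotoxicity was measured by ATP quantitation in HepG2 wells that had first been treated with compound for 1 hr and stained with m-MPI dye; CellTiter-Glo incubation was 30 min at room temperature.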

[5] = qHTS assay to test for compound auto fluorescence at 590 nm (red) in HepG2 cells (AID 720674); note: % is set by controls: 0 for no effect and ±100 for the full control effect
Method in brief: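 1 hr compound incubation on HepG2 cells, 37 C, 5% CO2; plate read ex 540 nm / em 590 nm; intensities reported as Rose Bengal sodium equivalents.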

[6] = qHTS assay to test for compound auto fluorescence at 535 nm (green) in HepG2 cells (AID 720675); note: % is set by controls: 0 for no effect and ±100 for the full control effect
[7] = qHTS assay to test for compound auto fluorescence at 460 nm (blue) in HEK293 cells (AID 720678); note: potency is the fitted concentration of half-maximal effect
Method in brief: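 HEK293 cells (2,000 per well, medium with 10% dialyzed FBS) attached for 4-5 hr at 37C, then received compound and stood overnight at 37C, 5% CO2. Blue fluorescence was read at Ex/Em 405/460 nm and expressed relative to triamterene.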

[8] = qHTS assay to test for compound auto fluorescence at 590 nm (red) in HEK293 cells (AID 720679); note: % is set by controls: 0 for no effect and ±100 for the full control effect
Method in brief: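 HEK293 cells (2,000/well, medium with 10% dialyzed FBS) attached for 4-5 hr at 37C, received 23 nL compound and were incubated overnight at 37C, 5% CO2. Red fluorescence was then read at 540/590nm Ex/Em, referenced to Rose Bengal sodium.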

[9] = qHTS assay to test for compound auto fluorescence at 460 nm (blue) in HEK293 cell free culture (AID 720681); note: potency is the fitted concentration of half-maximal effect
Method in brief: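 Blue fluorescence (Ex 405/Em 460 nm, triamterene-equivalent) was read immediately after pin transfer of compound or DMSO into medium (DMEM, 10% FBS) without cells.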

[10] = qHTS assay to test for compound auto fluorescence at 535 nm (green) in HEK293 cell free culture (AID 720682); note: % is set by controls: 0 for no effect and ±100 for the full control effect
Method in brief: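 Cell-free medium (DMEM, 10% FBS) receives compound or DMSO by pintool. Plate read directly at Ex 485/Em 535 nm. Signal converted to fluorescein equivalency.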

[11] = qHTS assay to test for compound auto fluorescence at 460 nm (blue) in HepG2 cell free culture (AID 720685); note: potency is the fitted concentration of half-maximal effect
Method in brief: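 Cell-free plates of MEM plus 10% FBS received 23 nL compound or DMSO vehicle; blue-channel (405/460 nm) intensity scored against triamterene as reference fluorophore.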

[12] = qHTS assay to test for compound auto fluorescence at 535 nm (green) in HepG2 cell free culture (AID 720686); note: % is set by controls: 0 for no effect and ±100 for the full control effect
[13] = qHTS assay to test for compound auto fluorescence at 460 nm (blue) in HepG2 cells (AID 720687); note: potency is the fitted concentration of half-maximal effect
Method in brief: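 Blue-channel autofluorescence (Ex/Em 405/460 nm, triamterene-equivalent) was measured after 1 hr compound exposure at 37 C, 5% CO2. Cells were HepG2, plated overnight at 37 C in MEM plus 10% FBS.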

[14] = qHTS assay for small molecules that induce genotoxicity in human embryonic kidney cells expressing luciferase-tagged ATAD5 (AID 651632); note: % is set by controls: 0 for no effect and ±100 for the full control effect; nearly all actives have a fitted effect of over 15% in size
Method in brief: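 Cells were seeded at 2,000 per well, dosed with compound, and incubated 16 hr at 37C in 5% CO2. Luciferase activity was then quantified after a 30 min room-temperature incubation with Amplite.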

[15] = qHTS assay for small molecule disruptors of the mitochondrial membrane potential (AID 720635); note: potency is the fitted concentration of half-maximal effect
Method in brief: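 Mitochondrial membrane potential tracked with Mito-MPS dye, red aggregates (ex 540/em 590 nm) against green monomers (ex 490/em 535 nm). Compound treatment 1 hr at 37C, dye 30 min in HepG2.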

[16] = qHTS assay to test for compound auto fluorescence at 535 nm (green) in HEK293 cells (AID 720680); note: % is set by controls: 0 for no effect and ±100 for the full control effect
[17] = qHTS assay to test for compound auto fluorescence at 590 nm (red) in HEK293 cell free culture (AID 720683); note: % is set by controls: 0 for no effect and ±100 for the full control effect
Method in brief: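 Red-channel autofluorescence of compounds in culture medium (DMEM, 10% FBS), no cells, measured at 540/590 nm. Rose Bengal sodium is the reference fluorophore for equivalence.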

[18] = qHTS assay to test for compound auto fluorescence at 590 nm (red) in HepG2 cell free culture (AID 720684); note: % is set by controls: 0 for no effect and ±100 for the full control effect
Method in brief: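 No cells present: MEM + 10% FBS only. Compound pinned in, red label read (540/590 nm). Activity = fluorescence equivalent to Rose Bengal sodium.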

[19] = molecular target: Glucocorticoid receptor (Homo sapiens) (UniProt P04150); assay: qHTS assay to identify small molecule agonists of the glucocorticoid receptor (GR) signaling pathway (AID 720691; active = well fitted activation curve with a large enough effect in the signal ratio in the repeat runs, not every such curve was filed as active; the % refers to the signal ratio; note: % is set by controls: 0 for no effect and ±100 for the full control effect)
Method in brief: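 Steps: seed GR-bla HeLa cells, incubate 4 h at 37 C/5% CO2; pin-transfer DMSO-dissolved compounds; incubate 18 h at 37 C; add LiveBLAzer B/G FRET substrate; after 2 h at room temperature, measure fluorescence.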

[20] = molecular target: Glucocorticoid receptor (Homo sapiens) (UniProt P04150); assay: qHTS assay to identify small molecule antagonists of the glucocorticoid receptor (GR) signaling pathway (AID 720692; active = well fitted inhibition curve with a large enough effect in the signal ratio in the repeat runs, not every such curve was filed as active; the % refers to the signal ratio; note: potency is the fitted concentration of half-maximal effect)
Method in brief: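 Antagonism was scored as loss of dexamethasone-driven (5 nM final) reporter signal in HeLa cells bearing a glucocorticoid response element–beta-lactamase construct, after 18 h compound exposure at 37 C and 2 h FRET substrate loading.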
Tags give direction and shape of the fitted curve or compound fluorescence and quenching.

Sequence of Glucocorticoid receptor (Homo sapiens) (P04150 whole entry, looked up): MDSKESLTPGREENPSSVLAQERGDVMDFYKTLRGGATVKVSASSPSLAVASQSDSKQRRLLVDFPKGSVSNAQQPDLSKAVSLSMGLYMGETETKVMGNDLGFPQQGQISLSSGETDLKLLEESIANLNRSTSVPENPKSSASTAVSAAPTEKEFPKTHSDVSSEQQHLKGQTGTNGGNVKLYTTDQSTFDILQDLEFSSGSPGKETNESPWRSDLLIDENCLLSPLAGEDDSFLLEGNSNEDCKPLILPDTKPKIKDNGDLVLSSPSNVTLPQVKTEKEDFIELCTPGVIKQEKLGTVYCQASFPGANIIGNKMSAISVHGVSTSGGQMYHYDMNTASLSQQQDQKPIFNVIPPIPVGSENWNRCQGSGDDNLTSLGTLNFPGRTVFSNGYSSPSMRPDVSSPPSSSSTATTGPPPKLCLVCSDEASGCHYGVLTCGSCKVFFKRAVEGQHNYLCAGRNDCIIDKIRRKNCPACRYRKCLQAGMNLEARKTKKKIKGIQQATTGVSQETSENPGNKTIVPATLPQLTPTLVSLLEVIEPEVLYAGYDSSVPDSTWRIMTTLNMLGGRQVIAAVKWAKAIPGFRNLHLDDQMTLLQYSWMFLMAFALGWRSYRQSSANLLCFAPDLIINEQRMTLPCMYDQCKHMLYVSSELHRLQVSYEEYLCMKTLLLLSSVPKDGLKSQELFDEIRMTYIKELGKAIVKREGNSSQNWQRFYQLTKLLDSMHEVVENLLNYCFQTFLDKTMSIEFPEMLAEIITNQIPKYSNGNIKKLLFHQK

O=S(=O)(O)c1ccccc1/C=C/c1ccc(-c2ccc(/C=C/c3ccccc3S(=O)(=O)O)cc2)cc1
active: Potency [1] 17.5 µM | Potency [7] 5.01 µM [fluorescent] | Potency [9] 6.31 µM | Potency [11] 6.31 µM [fluorescent] | Potency [13] 5.62 µM [fluorescent]
inactive: Potency [2] | Potency [3] | Potency [4] | Potency [5] | Potency [6] | Potency [8] | Potency [10] | Potency [12]

Cc1cccc(C(=O)O)c1O
inactive: Potency [14] | Potency [2] | Potency [3] | Potency [4] | Potency [15] | Potency [5] | Potency [6] | Potency [7] | Potency [8] | Potency [16] | Potency [10] | Potency [17] | Potency [18] | Potency [11] | Potency [12] | Potency [19]

O=C(O)c1cc(-c2ccc(F)cc2F)ccc1O
active: Potency [15] 11.4 µM
inactive: Potency [14] | Potency [2] | Potency [3] | Potency [4] | fluorescence, relative to Rose Bengal [5] 0.164% [at 18.6 µM] | fluorescence, % of fluorescein control [6] -0.0913% [at 18.6 µM] | fluorescence, % of fluorescent control [8] -0.141% [at 18.6 µM] | fluorescence, % of fluorescein [16] 0.0391% [at 18.6 µM] | activity change [10] -0.026% [at 18.6 µM, stronger effect = higher value] | fluorescence, % of fluorescent control [17] -0.0186% [at 18.6 µM] | fluorescence, % of Rose Bengal [18] -0.0804% [at 18.6 µM] | fluorescence, % of fluorescein control [12] -0.0114% [at 18.6 µM] | fluorescence, % of fluorescent control [13] -0.098% [at 18.6 µM] | Potency [19]

C#C[C@]1(OC(C)=O)CC[C@H]2[C@@H]3CCC4=C[C@@H](OC(C)=O)CC[C@@H]4[C@H]3CC[C@@]21C
inactive: Potency [14] | Potency [3] | Potency [4] | Potency [5] | Potency [6] | Potency [7] | Potency [8] | Potency [16] | Potency [9] | Potency [10] | Potency [17] | Potency [12] | Potency [13] | Potency [19]
active: Potency [15] 13.3 µM | Potency [20] 9.52 µM
29.8 µM (active) and inactive: Potency [2]
